Source: PubChem
A selection: hits, their analogues and other compounds. The true share with any hit is near 5.9%.
RORg inh: ROR gamma (mouse) transcription inhibition. Potency, µM (series often up to 53.6 µM), without a hit: top-dose activity change, negative = inhibition, usual class: inhibitors. Drosophila S2 Gal4-RORgamma UAS-luciferase reporter, 20 h. 310,000 compounds, 5.4% hits. AID 2551; note: % is set by controls: 0 for no effect and ±100 for the full control effect; nearly all actives have a fitted effect of over 60% in size
Target sequence (P51450 whole entry, looked up, the tested form may be a part): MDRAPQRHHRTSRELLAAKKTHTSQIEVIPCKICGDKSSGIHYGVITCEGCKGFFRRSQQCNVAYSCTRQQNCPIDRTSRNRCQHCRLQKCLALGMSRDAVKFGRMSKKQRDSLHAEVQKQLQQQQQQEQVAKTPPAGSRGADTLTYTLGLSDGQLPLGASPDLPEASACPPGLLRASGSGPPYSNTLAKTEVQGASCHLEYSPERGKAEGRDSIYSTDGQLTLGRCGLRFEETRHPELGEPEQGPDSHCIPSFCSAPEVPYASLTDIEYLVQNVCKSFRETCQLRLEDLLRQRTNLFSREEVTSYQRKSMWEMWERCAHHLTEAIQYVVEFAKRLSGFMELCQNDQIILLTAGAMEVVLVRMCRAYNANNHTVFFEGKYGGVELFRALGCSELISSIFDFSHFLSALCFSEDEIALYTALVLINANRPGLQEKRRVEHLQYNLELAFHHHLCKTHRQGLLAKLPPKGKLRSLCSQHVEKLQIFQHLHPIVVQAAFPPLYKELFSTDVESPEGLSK
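ROR gamma transcriptional activity was tracked as Gal4-UAS luciferase output in stably transfected Drosophila Schneider cells, with compound added 1 hr before 700 uM copper sulfate induction and a 20 hr ambient-temperature incubation.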
Gal4-VP16 FLuc: counter-screen for ROR gamma inhibitors: Gal4-VP16 reporter. Potency, µM (series often up to 53.6 µM), for inactives: at the highest dose activity, negative = inhibition, usual class: inhibitors. Drosophila S2 Gal4-VP16 UAS-luciferase, luminescence, 20 h. 310,000 compounds, 3.5% hits;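 note: Gal4-VP16 expression switched on by copper sulfate through the metallothionein promoter; % is set by controls: 0 for no effect and ±100 for the full control effect; nearly all actives have a fitted effect of over 50% in size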
GLP-1R agonist: activates the human GLP-1 receptor | HEK293 GLP-1R CRE-luciferase, luminescence, 4-6 h; cells express a hypersensitive GLP-1R form | P43220 | AID 624172 | 380,000 compounds, 0.007% hits | Potency, µM (highest dose often 45.6 µM), inactives show at the highest dose activation, actives largely listed as activators; note: % of control where 0% means no effect
GLP-1R inv ag: inverse agonists of human GLP-1 receptor. Potency, µM (titrated, usually from 38.3 µM), for the others: at the highest dose activity change, negative = inhibition, actives largely listed as inhibitors. 410,000 compounds, 1.6% hits. P43220. HEK293 GLP-1R CRE-luciferase, luminescence, 24 h; GLP-1R form is constitutively active; note: % is set by controls: 0 for no effect and ±100 for the full control effect; nearly all actives have a fitted effect of over 55% in size
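Stable HEK293 clone (constitutively active GLP-1R + cAMP-response luciferase); 200 cells/uL plated, 12 h pre-culture, compound 24 hr, 37 deg C/5% CO2; detection reagent 12 min RT; luminescence.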
GLP1R cytotox: cytotoxicity in counter-screen for GLP-1R inverse agonists; HEK293 cAMP-luciferase reporter cells, luminescence, 24 h; Potency, µM (highest dose often 38.3 µM), without a hit: at the top dose activity change, negative = inhibition, usual class: inhibitors; 410,000 compounds, 0.13% hits;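 note: loss of luciferase light is scored as toxicity; % is set by controls: 0 for no effect and ±100 for the full control effect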
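A 23 nL compound transfer followed 12 hours of cell culture at 37 deg C; exposure then lasted 24 hr. Luciferase assay detection reagent was dispensed and plates read for luminescence after a 12 min room-temperature wait.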
* marks the source's active call; other numbers are inactive results; [ ] = another dose, or the depositor's remark. Calls come from the whole dose curve; as a rule, active = well fitted curve in the direction sought with a large enough effect; inconclusive = small, poorly fitted or top-dose-only effect, or another doubt; inactive = no such curve, though single readings can be large; an effect the other way counts as inactive or inconclusive. Potency is the fitted concentration of half-maximal effect.

Results for Cc1cc2c(c(=O)o1)[C@@H](O)[C@H]1O[C@@H]1C2=O ?
RORg inh: inconclusive; Gal4-VP16 FLuc: -13.3%[10 µM]

How did CC1(C)OC(C(O)(c2cc(F)c(F)c(F)c2)c2cc(F)c(F)c(F)c2)C(C(O)(c2cc(F)c(F)c(F)c2)c2cc(F)c(F)c(F)c2)O1 (centres undefined) do in these assays?
RORg inh: 12.6%[10 µM]; Gal4-VP16 FLuc: -7.0%[10 µM]

How did NC(=S)N/N=C/c1ccc(-c2cccc([N+](=O)[O-])c2)o1 do in these assays?
RORg inh: 1µM*; Gal4-VP16 FLuc: 4.47µM*; GLP-1R agonist: 5.9%; GLP-1R inv ag: 0.0%; GLP1R cytotox: inconclusive

What do the screens show for `O=C(Nc1cccc([N+](=O)[O-])c1)c1cc2ccccc2cc1O`?
RORg inh: 5.01µM*; Gal4-VP16 FLuc: 4.47µM*; GLP-1R agonist: -3.2%; GLP-1R inv ag: inconclusive; GLP1R cytotox: -24.6%

How did Cn1cnnc1SCC(=O)Nc1cc(C(=O)O)cc(C(=O)O)c1 do in these assays?
GLP-1R inv ag: 12.4%; GLP1R cytotox: 0.8%

Results for O=C(NC(=S)Nc1ncc(Br)cc1Br)c1ccccc1 ?
RORg inh: 8.91µM*; Gal4-VP16 FLuc: 17.8µM*; GLP-1R agonist: 7.7%; GLP-1R inv ag: inconclusive; GLP1R cytotox: inconclusive

Results for O=C(O)CN1CCN(c2ncc(C(F)(F)F)cc2Cl)CC1 ?
RORg inh: -4.0%; Gal4-VP16 FLuc: -3.1%; GLP-1R agonist: -2.0%; GLP-1R inv ag: 2.3%; GLP1R cytotox: 5.2%

What do the screens show for `Oc1ccc2ccccc2c1-c1sc(Nc2ccccc2)n[n+]1-c1ccc(F)cc1`?
RORg inh: -7.4%; Gal4-VP16 FLuc: -12.9%; GLP-1R agonist: 10.1%; GLP-1R inv ag: inconclusive; GLP1R cytotox: -16.7%

How did O=C(COC(=O)c1ccc(NS(=O)(=O)c2cccs2)cc1)NCc1ccco1 do in these assays?
RORg inh: 22.4µM*; Gal4-VP16 FLuc: 0.8%; GLP-1R agonist: -1.1%; GLP-1R inv ag: -22.6%; GLP1R cytotox: -13.7%

How did CCCCCCCCCCCCC/C=C/[C@@H](O)[C@H](CO)NC(=O)CCCCCCCCCCCCCCC do in these assays?
RORg inh: -14.8%; Gal4-VP16 FLuc: -21.7%

What do the screens show for `C=CCc1c(C)nc(C)nc1N/N=C/c1ccc([N+](=O)[O-])cc1`?
RORg inh: 11.2µM*; Gal4-VP16 FLuc: -4.4%; GLP-1R agonist: -4.4%; GLP-1R inv ag: -2.8%; GLP1R cytotox: inconclusive

How did Cn1cc(CN(C(=O)Nc2ccccc2)C2CCCCC2)c2ccccc21 do in these assays?
GLP-1R agonist: -4.0%; GLP-1R inv ag: 10µM*; GLP1R cytotox: inconclusive

What do the screens show for `Cc1[nH]c2ccccc2c1/C=N/NC(=S)NCc1ccccc1`?
RORg inh: 11.2µM*; Gal4-VP16 FLuc: inconclusive; GLP-1R agonist: 9.5%; GLP-1R inv ag: inconclusive; GLP1R cytotox: inconclusive

How did FC(F)(F)c1cc(Oc2ccccc2)nc(-c2ccccn2)n1 do in these assays?
RORg inh: inconclusive; Gal4-VP16 FLuc: -14.0%; GLP-1R agonist: -0.6%; GLP-1R inv ag: -3.6%; GLP1R cytotox: 1.8%

How did COC(=O)c1ccc(/C=C2\SC(=S)N(CCCC(=O)NCCCN3CCOCC3)C2=O)cc1 do in these assays?
RORg inh: 2.24µM*; Gal4-VP16 FLuc: 1.78µM*; GLP-1R agonist: -5.3%; GLP-1R inv ag: -15.7%; GLP1R cytotox: 8.91µM*

What do the screens show for `Cc1ccc(NC(=O)C2CCCN2S(=O)(=O)c2ccc3c(c2)CCCC(=O)N3)cc1C` (centres undefined)?
GLP-1R inv ag: 9.2%; GLP1R cytotox: -5.8%

What do the screens show for `CCCc1[nH]n(-c2nc3ccccc3s2)c(=O)c1C=NCCCOC`?
RORg inh: inconclusive; Gal4-VP16 FLuc: -4.5%; GLP-1R agonist: 0.8%; GLP-1R inv ag: 2.4%; GLP1R cytotox: inconclusive

How did Cc1nnc(N2C(=O)c3oc4ccccc4c(=O)c3C2c2cccc(OCCC(C)C)c2)s1 (centres undefined) do in these assays?
GLP-1R inv ag: 6.2%; GLP1R cytotox: -0.3%

How did COc1cccc(CNC(=O)c2ccc(-c3nc(CS(=O)c4ccccc4)c(C)o3)cc2)c1 (centres undefined) do in these assays?
GLP-1R inv ag: -16.9%; GLP1R cytotox: -13.8%
